{
  "source": "the supplement of paper PMC8387472",
  "data": [
    {"compound": "Cc1cccc(CC(=O)N2CCc3c2ccc(-c2cn(C)c4ncnc(N)c24)c3F)n1", "assay": "fraction of microhomology deletions among edited reads; higher = more MH deletions", "settings": "mESC; 2uM; 72 h treatment, harvest day 5", "values": [
      {"target": "32.0 (DMSO control at this site: 1-bp insertion 0.03, MH deletion 0.85, edited 0.898) AGAAGTCCAGGATCAGGGGGACTGGGGTCGGGAGGGTGGGGCAGGAAGGAAGCCAGAATCA", "fraction of microhomology deletions among edited reads": 0.897},
      {"target": "26.0 (DMSO control at this site: 1-bp insertion 0.518, MH deletion 0.262, edited 0.026) AGGGCGCGCCCCACGCACTCTGCGGCAAGTCCCTCTGCGGCAAGTCCTCGGCCCGGAAGAC", "fraction of microhomology deletions among edited reads": 0.301},
      {"target": "34.0 (DMSO control at this site: 1-bp insertion 0.184, MH deletion 0.385, edited 0.103) ATTATAGGACCCTGAGGGAGCAGAGATGTGGGAATGGGGGCCGAGCCAATTGTGATGTAAG", "fraction of microhomology deletions among edited reads": 0.483},
      {"target": "18.0 (DMSO control at this site: 1-bp insertion 0.114, MH deletion 0.789, edited 0.094) GCGCAAGTGCATAAGTTTTTCTTAAGGCGTGCCTTTAAGGCGTGCCTTTGTCGGTCCTGGA", "fraction of microhomology deletions among edited reads": 0.755},
      {"target": "41.0 (DMSO control at this site: 1-bp insertion 0.022, MH deletion 0.754, edited 0.115) AAAGAGACAGCAGGTATGAATCCATCTTCCTGACCCTTGGGACCAGCCGGGGCAGTGAAGC", "fraction of microhomology deletions among edited reads": 0.715},
      {"target": "47.0 (DMSO control at this site: 1-bp insertion 0.095, MH deletion 0.585, edited 0.118) GAGTGGTCCCGAGCCAGGAACTGTGTGTGTTGCAGGGGGGCAGTAACTCCCCAACTCCCTC", "fraction of microhomology deletions among edited reads": 0.477},
      {"target": "35.0 (DMSO control at this site: 1-bp insertion 0.01, MH deletion 0.72, edited 0.098) CCACTTTTAGAGAGGGTGAAAATCATCAGTTATCATCAGGGCAACAAATTGCTTTCTCCTA", "fraction of microhomology deletions among edited reads": 0.695},
      {"target": "16.0 (DMSO control at this site: 1-bp insertion 0.172, MH deletion 0.29, edited 0.05) CGGACTGCACACATGGGTAGGATCGTGCACGCGAGGTAGGATCGTGCACGCGAAGTTATTC", "fraction of microhomology deletions among edited reads": 0.281},
      {"target": "19.0 (DMSO control at this site: 1-bp insertion 0.121, MH deletion 0.101, edited 0.057) TCTGCAGGGGTCGGAACCCGGGGGCTAGGGCTATCCCGGGGGCTAGGGCTATTAGCGAACC", "fraction of microhomology deletions among edited reads": 0.212},
      {"target": "22.0 (DMSO control at this site: 1-bp insertion 0.573, MH deletion 0.229, edited 0.045) CTGATGGTTGAAGGATTTAGCCGGGGTCCTAGACGCCGGGGTCCTAGACGAAAGGGCCACG", "fraction of microhomology deletions among edited reads": 0.0873},
      {"target": "38.0 (DMSO control at this site: 1-bp insertion 0.063, MH deletion 0.487, edited 0.17) GGGCTGGGTGCTAAAATGAGGAGCTCCAAGAAGACTGAGGTGAACCTGGAGGCCCCTGAGC", "fraction of microhomology deletions among edited reads": 0.495},
      {"target": "5.0 (DMSO control at this site: 1-bp insertion 0.214, MH deletion 0.567, edited 0.105) CGCTGACCCGAGACCTACGCGAACCGAAATCGGCGACCGGTGCGCAAGCAGGGCTGGCGTC", "fraction of microhomology deletions among edited reads": 0.568},
      {"target": "1.0 (DMSO control at this site: 1-bp insertion 0.521, MH deletion 0.323, edited 0.141) GTGTCACAGTGCACGAGTGACGGGATAATGTGCTGACAGGTAATTGATAGGCTTCCAACTT", "fraction of microhomology deletions among edited reads": 0.227},
      {"target": "0.0 (DMSO control at this site: 1-bp insertion 0.463, MH deletion 0.339, edited 0.14) AGGATTACCGAGACCTACGCGAACCGAAATCGCTGTCCGGTGCGCAAGCAGGGCTGGCGTC", "fraction of microhomology deletions among edited reads": 0.291},
      {"target": "3.0 (DMSO control at this site: 1-bp insertion 0.109, MH deletion 0.149, edited 0.09) TGCTAGCGCCCCCACAAAGCGGACCAGCCAGCACTATAGGGAATAAGGCCAACTTGCACCC", "fraction of microhomology deletions among edited reads": 0.186},
      {"target": "7.0 (DMSO control at this site: 1-bp insertion 0.128, MH deletion 0.374, edited 0.098) TACTCAACCGAGACCTACGCGAACCGAAATCGTATGCCGGTGCGCAAGCAGGGCTGGCGTC", "fraction of microhomology deletions among edited reads": 0.441},
      {"target": "39.0 (DMSO control at this site: 1-bp insertion 0.328, MH deletion 0.371, edited 0.204) CTGCACAGTCACTTAGGATAGGAGAAGATGATGTATAGGGTTTAGTGGGAGATGTTGCAAG", "fraction of microhomology deletions among edited reads": 0.372},
      {"target": "25.0 (DMSO control at this site: 1-bp insertion 0.017, MH deletion 0.774, edited 0.143) GGGCCTGAATGGTGTGGACATCTACTCGCTGGTGAGCTGGTGACTGAAAACATTCAGTGGC", "fraction of microhomology deletions among edited reads": 0.759},
      {"target": "40.0 (DMSO control at this site: 1-bp insertion 0.072, MH deletion 0.192, edited 0.189) GCGAATCAACTGTTCAACAACAGCAGCAGCCACCTGGAGGACTACAGTGGCCTGTCCGTGT", "fraction of microhomology deletions among edited reads": 0.156},
      {"target": "42.0 (DMSO control at this site: 1-bp insertion 0.145, MH deletion 0.655, edited 0.132) GGGCTAAACCTATGAGCACAGTAGAACTAAGGGTGGGTGGTGTAGCTAAAGAACTTGACCA", "fraction of microhomology deletions among edited reads": 0.682},
      {"target": "28.0 (DMSO control at this site: 1-bp insertion 0.035, MH deletion 0.77, edited 0.142) TGGTTCTTCCTTTGTAGAGAGTGTTCATCTGGGAATCTGGGACTTGGATGAGACAATCATT", "fraction of microhomology deletions among edited reads": 0.747},
      {"target": "2.0 (DMSO control at this site: 1-bp insertion 0.364, MH deletion 0.356, edited 0.125) GGTGCCCCCGAGACCTACGCGAACCGAAATCGATGTCCGGTGCGCAAGCAGGGCTGGCGTC", "fraction of microhomology deletions among edited reads": 0.3},
      {"target": "4.0 (DMSO control at this site: 1-bp insertion 0.146, MH deletion 0.523, edited 0.125) ACGCCTTAGTGCACGAGTGACGGGATAATGTGGTCTCAGGTAATTGATAGGCTTCCAACTT", "fraction of microhomology deletions among edited reads": 0.492},
      {"target": "29.0 (DMSO control at this site: 1-bp insertion 0.084, MH deletion 0.745, edited 0.133) TTGATGAACTTCCTCTTCTTCTCATGTCTCCGGTCTCCGGTAGGCCACGTGCATGGCCACT", "fraction of microhomology deletions among edited reads": 0.702},
      {"target": "17.0 (DMSO control at this site: 1-bp insertion 0.112, MH deletion 0.348, edited 0.058) CCATAGCGCGATAAATATGACGGCTCATCCTGTATGACGGCTCATCCTGTATCAACTGTCC", "fraction of microhomology deletions among edited reads": 0.409},
      {"target": "45.0 (DMSO control at this site: 1-bp insertion 0.017, MH deletion 0.666, edited 0.101) TTACACAGCATGAACTGCTAGGTGATGATGTCAGATTCGGTTTTACTAACTTCTCCAAAAA", "fraction of microhomology deletions among edited reads": 0.655},
      {"target": "30.0 (DMSO control at this site: 1-bp insertion 0.074, MH deletion 0.67, edited 0.142) GAGCTGGCATGAGTATTTGTGCCACATGGCTCCCACATGGCTCCACATGCAAGTTTGAAAC", "fraction of microhomology deletions among edited reads": 0.586},
      {"target": "44.0 (DMSO control at this site: 1-bp insertion 0.181, MH deletion 0.512, edited 0.123) ACACATACCTTCTTCGAGGCAGCCAGCATGATGAGACAGGTCTCCCACAAACACATCGTGT", "fraction of microhomology deletions among edited reads": 0.384},
      {"target": "20.0 (DMSO control at this site: 1-bp insertion 0.349, MH deletion 0.138, edited 0.084) TACAGGTGTAGACTGGTTACGTGGCTGCGGAATTGACTGGTTACGTGGCTGCGGAATTTTG", "fraction of microhomology deletions among edited reads": 0.191},
      {"target": "43.0 (DMSO control at this site: 1-bp insertion 0.134, MH deletion 0.714, edited 0.104) AGTTTAACTTACTCCGGCCAAAAAAGAACTGCACCTCTGGAGCGGGTTAGTGGTGGTGGTA", "fraction of microhomology deletions among edited reads": 0.717},
      {"target": "33.0 (DMSO control at this site: 1-bp insertion 0.008, MH deletion 0.771, edited 0.112) CATTAAGAGCAGCTGCCGGCCCCCAAGTGGACAGAGCTGGCCCTGCTGATTCAACAGTGCA", "fraction of microhomology deletions among edited reads": 0.732}
    ]}
  ]
}
